# Results taken from PubChem BioAssay (NCATS).
# Records with an inconclusive call do not appear. Active and inactive are the calls of the source. Calls follow the shape of the dose curve; as a rule, active = well fitted cell-killing curve with a large enough effect; inconclusive = small, poorly fitted or top-dose-only effect, or effect the other way; inactive = no such curve, though single readings can be large or run the other way.
# Test: Viability qHTS for spleen associated tyrosine kinase inhibitor (SYKi) drug resistant MV4-11 cells (AID 1963824); also: nearly all actives have a fitted effect of over 35% in size
# Details: SYKi-resistant MV4-11 viability, CellTiter-Glo, 72 h; series mostly up to 45 µM
# How it was run: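 CellTiter-Glo luminescence, read 10 min after reagent addition, reports viability after a 72 hr compound exposure. Cells are an MV4-11 line made resistant to SYK inhibition, seeded at 500 per well onto compound-containing plates.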
# Potency is read from the fitted curve at half-maximal effect.
SMILES,Potency,"viability, % of control"
O=C(C1OC1/C=C/c1ccc2c(c1)OCO2)N1CCCCC1 (stereo not drawn),inactive,
O=C(NO)c1cnc(N2CCN(S(=O)(=O)c3ccc4ccccc4c3)CC2)nc1,inactive,
COc1cc2nc(N3CCN(C)CC3)nc(NC3CCN(Cc4ccccc4)CC3)c2cc1OC,3.26 µM (active),
C=C(CCO)C(=O)OCC1OCC(OC(=O)C(=C)CCO[C@@H]2O[C@H](COC(=O)C(=C)CCO[C@@H]3O[C@H](CO)[C@@H](O)[C@H](O)[C@H]3O)[C@@H](O)[C@H](O)[C@H]2O)C(O)C1O (stereo partly drawn),inactive,
CCC(O)(C(=O)OCc1ccccc1NC(=O)CCC(=O)O)C(C)O (stereo not drawn),inactive,
Cc1ccc(CNc2ncnc3ccc(-c4ccc(CO)o4)cc23)o1,5.17 µM (active),
Cc1cc(F)ccc1[C@H]1C[C@@H](N2CCN3C(=O)CC[C@H]3C2)CCN1C(=O)N(C)[C@H](C)c1cc(C(F)(F)F)cc(C(F)(F)F)c1,5.17 µM (active),
C/C=C1\[C@H](O[C@@H]2O[C@H](CO)[C@@H](O)[C@H](O)[C@H]2O)OC=C2C(=O)OCCc3ccc(O)c(c3)Oc3ccc(cc3)CCOC(=O)C[C@H]21,3.85 µM (active),
Cc1c(OCc2cccc(-c3ccc(C(=O)O)cc3)c2)cc2c(c1C)C(=O)C(C1CCCC1)C2 (stereo not drawn),inactive,
CO[C@H]1C[C@@H]2CC[C@@H](C)[C@@](O)(O2)C(=O)C(=O)N2CCCC[C@H]2C(=O)O[C@H]([C@H](C)C[C@@H]2CC[C@@H](OCCO)[C@H](OC)C2)CC(=O)[C@H](C)/C=C(/C)[C@@H](O)[C@@H](OC)C(=O)[C@H](C)C[C@H](C)/C=C\C=CC=C1C,11.8 µM (active),
COc1ccc(C2(O)CCC(N3CC[C@@H](NC(=O)CNC(=O)c4cccc(C(F)(F)F)c4)C3)CC2)cn1 (stereo partly drawn),inactive,
CC1(C)CC[C@]2(C(=O)O[C@@H]3O[C@H](CO[C@@H]4O[C@H](CO[C@@H]5O[C@H](CO)[C@H](O)[C@H](O)[C@H]5O)[C@@H](O)[C@H](O)[C@H]4O)[C@@H](O)[C@H](O[C@@H]4O[C@H](CO)[C@@H](O)[C@H](O)[C@H]4O)[C@H]3O)[C@H](O)C[C@]3(C)C(=CCC4[C@@]5(C)CC[C@H](O[C@@H]6OC[C@@H](O)[C@H](O)[C@H]6O)[C@@](C)(C(=O)O)C5CC[C@]43C)[C@@H]2C1 (stereo partly drawn),,90.5% [at 9.25 µM] (inactive)
CC(C)c1c(O)ccc2c1CC[C@H]1C(C)(C)CCC[C@]21C,16.4 µM (active),
O=C(O)c1cccc(CN2C(=O)/C(=C(\c3ccccc3)c3ccc(Cl)cc3)c3ccccc32)c1,20.6 µM (active),
CN(C)c1ccnc2sc3c(=O)n(N4CCCCCC4)cnc3c12,20.6 µM (active),
OC[C@H]1O[C@@H](OC[C@H]2O[C@@H](OC/C=C/c3ccccc3)[C@H](O)[C@@H](O)[C@@H]2O)[C@@H](O)[C@@H]1O,inactive,
CN1C[C@@H]2c3ccccc3Oc3ccc(Cl)cc3[C@H]2C1,18.6 µM (active),
C#C[C@]1(O)CC[C@H]2[C@@H]3CCC4=C/C(=N/O)CC[C@@H]4[C@H]3CC[C@@]21CC,25.9 µM (active),
O=C(/C=C/n1cnc(-c2cc(C(F)(F)F)cc(C(F)(F)F)c2)n1)NNc1cnccn1,1.46 µM (active),
Oc1ccc([C@H]2COc3cc(O)ccc3C2)cc1,13 µM (active),
NC(=O)C1=CC2C3C=CC2C(OC3=O)O1 (stereo not drawn),26.6 µM (active),
C=C(CO)C(=O)O[C@H]1C[C@@]23O[C@@H]2CC/C(=C/[C@H]2OC(=O)C(=C)[C@H]12)CO[C@H]3O,11.4 µM (active),
COc1ccccc1-c1c[nH]c2ncc(-c3cncc(C(=O)N(C)C)c3)cc12,1.84 µM (active),
C[C@@H](NC(=O)[C@H](O)c1cc(F)cc(F)c1)C(=O)N[C@@H]1C(=O)N(C)c2ccccc2-c2ccccc21,18.4 µM (active),
C=C1C(=C/C=C2\CCC[C@]3(C)[C@@H]([C@H](C)/C=C/[C@@H](O)C4CC4)CC[C@@H]23)C[C@@H](O)C[C@@H]1O,0.188 µM (active),
CC1=C(CO)C2(C)CCCC(C)(C)C2C(O)C1O (stereo not drawn),inactive,
C=C1CC[C@@H]2[C@@](C)(CO[C@@H]3O[C@H](CO)[C@@H](O)[C@H](O)[C@H]3O)[C@H](O)CC[C@@]2(C)[C@@H]1CC/C(C)=C/CO[C@@H]1O[C@H](CO)[C@@H](O)[C@H](O)[C@H]1O,inactive,
C=CC1C(O[C@@H]2O[C@H](CO)[C@@H](O)[C@H](O)[C@H]2O)OC=C(C(=O)OC)C1Cc1nccc2c1[nH]c1ccccc12 (stereo partly drawn),3.99 µM (active),
